Bioassay records as filed in PubChem BioAssay.
hcDAF-12 act: activates DAF-12 receptor from parasite H. contortus | HEK293 hcDAF-12 lit1-tk-luc reporter, luminescence; 0% DMSO, 100% Δ7-dafachronic acid | actives 1.4% (n = 370,000) | activation, % at 6.8 µM;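 active = activation above the mean of all tested compounds plus 3 SD, cut at about 5.5% in these data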;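 note: 100% = response to 3 µM Δ7-dafachronic acid high control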
DAX1 inh-1: inhibits human nuclear receptor DAX1; P51843; HEK293 Gal4-DAX1 luciferase reporter, luminescence; inhibition, % at 6.75 µM; actives 0.99% (n = 340,000); AID 504766;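 active = inhibition above the mean over all tested compounds plus 3 SD, cut at about 4.2% in these data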;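 note: 0% = DAX1-transfected cells with DMSO and 100% = empty-vector control cells with DMSO; inhibition shows as a rise in luminescence from relieved DAX1 repression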
Target sequence (P51843 207-470 limits assumed): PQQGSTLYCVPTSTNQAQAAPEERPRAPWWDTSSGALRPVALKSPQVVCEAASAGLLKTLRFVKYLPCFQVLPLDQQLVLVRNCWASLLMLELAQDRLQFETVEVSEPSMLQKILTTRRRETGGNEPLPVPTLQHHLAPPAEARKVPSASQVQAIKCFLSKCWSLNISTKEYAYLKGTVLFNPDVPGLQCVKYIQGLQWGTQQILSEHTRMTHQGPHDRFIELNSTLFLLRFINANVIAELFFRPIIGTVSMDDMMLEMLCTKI
ssDAF-12 act: activators of S. stercoralis DAF-12 nuclear receptor | HEK293 ssDAF-12/GRIP1 lit1-tk-luc reporter, luminescence; % of 3 µM dafachronic acid response | activation, % at 6.8 µM | actives 1% (n = 370,000);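 active = activation above the mean over all tested compounds plus 3 SD, cut at about 0.9% in these data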;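 note: 0% = DMSO-only wells and 100% = 3 µM delta7-dafachronic acid wells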
DAX1 inh-2: inhibitors of DAX1 repression of SF-1 activated StAR promoter. inhibition, % at 6.8 µM. HEK293T StAR-luciferase reporter, SF-1/DAX-1 repression relief. actives 1.1% (n = 370,000);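 active = inhibition above the mean over all tested compounds plus 3 SD, cut at about 3.6% in these data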;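 note: 0% = DAX-1 cells with DMSO and 100% = cells lacking DAX-1 with DMSO; higher inhibition means more luminescence from relief of DAX-1 repression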
hgDAF-12 ag: hgDAF-12 agonism, primary luciferase screen. activation, % at 6.8 µM. HEK293 GAL4-hgDAF12 UAS-luciferase reporter, agonist luminescence; normalized to butyrate control. AID 687014. actives 1.8% (n = 370,000);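 active = activation above a cutoff set at the mean of all screened compounds plus 3 SD, cut at about 10% in these data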;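 note: 0% = DMSO wells and 100% = sodium butyrate wells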
NR1D1 modulator: modulators of human Rev-erb alpha DNA binding. P20393. Rev-erbα–FITC-DNA binding, fluorescence polarization, 90 min. activity, % at 10 µM. actives 0.79% (n = 370,000). AID 1259318;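 active = activity above about 14%, limit read from the data; passing the limit was not always enough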;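 note: 0% = DMSO wells with 35 nM protein and 100% = DMSO wells with 750 nM protein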
The depositor's hits bear a star; . = not tested or not shown. Only some compounds are listed: those with a hit (about 4.8% of all), similar ones and a draw of the others.

SMILES	hcDAF-12 act	DAX1 inh-1	ssDAF-12 act	DAX1 inh-2	hgDAF-12 ag	NR1D1 modulator
Cc1ccc(S(=O)(=O)N2CCC(=O)N(C(COCc3ccc(Cl)cc3Cl)Cc3ccccc3)CC2)cc1 (stereo unspecified)	-1	5.3*	-2	-1	3	0
O=C(CCc1ccc(S(=O)(=O)N2CCOCC2)cc1)OCc1nc2ccccc2s1	4	2	0	2	4	-3
O=c1[nH]c2ccccc2nc1Cc1ccccc1	2	-1	-2	0	-2	2
CN1[C@@H](Cc2ccccc2)COc2cccc(N3CCSCC3)c2S1(=O)=O	3	.	-1	0	0	5
O=C(NCC(=O)N1CCOCC1)c1ccc(Br)cc1	1	1	-1	0	-1	-7
Cc1ccc(/C=C/C(=O)Nc2nc3ccccc3[nH]2)cc1	5.8*	2	1	2	9	-3
O=C(C(=O)N1CCC(CNS(=O)(=O)c2cccc(C(F)(F)F)c2)CC1)c1cc2ccccc2o1	-1	.	-1	0	0	14
CCN(CC)C(=O)c1ccc2nc3ccccc3nc2c1	1	2	0	0	4	-4
CCOC(=O)c1ccc(NCc2nc3ccccc3n2C)cc1	4	2	0.9*	2	10	-2
Cc1[nH]n(-c2ccccc2)c(=O)c1N=Nc1ccccc1	6.0*	1	1	1	8	6
CCSc1ccccc1C(=O)Nc1nncs1	-1	0	-1	0	2	3
Cn1c(=O)c(C(=O)Nc2ncccc2O)c(O)c2ccccc21	2	3	0	2	6	0
COCC(=O)N[C@H]1C[C@@H]2O[C@H](CO)CC[C@@H]2O[C@@H]1CCc1ccc(-c2ccccc2)cc1	2	.	0	-1	0	2
CSc1nsc(/C=C/Nc2ccc(C)cc2)c1C#N	6.5*	0	2.4*	-1	1	6
C/C(N)=C(/C#N)C(=O)CSc1nnnn1-c1ccccc1	2	0	0	1	4	-1
COC(=O)[C@]12C[C@H](CC(=O)NCc3ccc(OC)c(OC)c3)C(=O)N(CCC3=CCCCC3)C1=C[C@H](C(C)C)O[C@@H]2C1CC1	-3	.	-2	-2	0	2
CCCCCCN1C[C@H](O)[C@@H](n2cc(COC(=O)c3ccccc3)nn2)C[C@@H]1c1ccccc1	-1	0	-1	0	1	-3
CS(=O)(=O)c1cccc(-c2nnc(NC(=O)CCS(=O)(=O)c3ccccc3)o2)c1	1	4.6*	0	1	3	-5
N#C/C(=C(/O)CSc1ncn[nH]1)c1nc2ccccc2[nH]1	6.5*	0	0	1	0	2
O=C(O)c1ccccc1N/N=C/c1cc(Br)cc(Br)c1O	2	5.6*	-1	4	7	4
CCCC(=O)N(CCN1CCOCC1)c1nc2c(F)cc(F)cc2s1	2	2	-1	4.0*	5	4
CCC(=O)NCCNc1nc2cc(C)c(C)cc2cc1C#N	-1	0	-1	1	-2	-2
COC(=O)c1ccc(S(=O)(=O)N2CCC(NC(=O)Cc3cccc(C)c3)CC2)cc1	-2	.	-1	0	2	1
COCCn1c(C)cc(/C=C(\C#N)C(=O)OCC(=O)Nc2ccc(S(N)(=O)=O)cc2)c1C	6.4*	5.0*	0	-1	8	12
COc1cccc(-c2nc(-c3ccc(C(=O)O)cc3)no2)c1	3	2	1.0*	2	9	-3
SMILES	hcDAF-12 act	DAX1 inh-1	ssDAF-12 act	DAX1 inh-2	hgDAF-12 ag	NR1D1 modulator
O=C(Nc1ccc([N+](=O)[O-])cc1)N1CCCCCC1	0	1	-1	4.1*	1	3
COc1ccc(CNc2cccnc2Cl)cc1	1	.	0	0	11*	-1
COc1ccc(NC(=O)c2cc(C3CCCCN3S(=O)(=O)Cc3ccccc3)on2)cn1 (stereo unspecified)	1	.	-1	3	11*	-2
O=C(NC1CCCC1)C(c1ccc(F)cc1)N(C(=O)c1csnn1)C1CCCC1 (stereo unspecified)	-2	5.9*	-1	0	1	0
Nc1[nH]c(C(=O)c2ccccc2)c(-c2ccccc2Br)c1C(=O)c1cccs1	0	.	-1	1	3	1
COc1cc(C(=O)OCC(C)=O)ccc1OCc1c(C)noc1C	-2	-2	-1	-3	1	-5
Clc1ccccc1/C=C/c1nc(-c2cccnc2)no1	5	3	1	3	9	-5
Cc1cc(C(=O)NNc2ccccc2F)no1	-1	7.2*	-1	0	-1	-3
CCCCCCCCN1C(=O)N(Cc2ccc(OC)cc2)S(=O)(=O)c2ccc(F)cc21	0	.	-1	1	2	12
O=C(Nc1ccc(-c2nc3cc(Cl)ccc3o2)cc1)C1CCCO1 (stereo unspecified)	1	4	-1	2	12*	-5
CCNC(=O)C1(C)CCCN1Cc1ccccc1Cl (stereo unspecified)	-2	.	-1	-1	2	1
CCOC(=O)c1sc(NCc2ccco2)c(-c2nc3ccccc3s2)c1N	6.2*	1	0	0	4	-2
NNc1nc(-c2ccccc2Cl)nc2ccccc12	1	1	-1	0	-1	-10
C/C(CC(C)C)=N/Nc1ccc([N+](=O)[O-])cc1[N+](=O)[O-]	4	0	0	1	2	9
CCC(C)N(C(=O)c1oc(=O)c2ccccc2c1-c1ccc(C)cc1)C(C)CC (stereo unspecified)	-3	.	-2	-1	-2	2
CN(C)c1ccc(-c2nc3cc(N)ccc3o2)cc1	5.8*	-5	1	1	11*	-3
CCCCNC(=O)N(C)c1nc2ccccc2s1	5.8*	0	-1	4	9	-1
Cc1ccc(Cn2ccc(NC(=O)c3cc(C)on3)n2)cc1	0	0	-1	1	5	-1
Cc1ccccc1C(=O)N[C@H](C(=O)N1CCC[C@H]1C(=O)NC1CCCC1)C1CCCCC1	-1	.	-1	-2	-1	-3
CS(=O)c1ccccc1-c1nc(-c2ccc(Cl)cc2)no1 (stereo unspecified)	-1	0	0	0	4	-4
CCOCCCNC(=O)Cn1cc2c(n1)CCCC2	0	5.4*	-1	1	-3	4
Cc1cccc(C(=O)Nc2sc3c(c2C(=O)O)CCC3)c1	0	-1	-1	-1	-5	-1
CC(=O)c1ccc(NC(=O)c2cc(Cl)sc2Cl)cc1	4	1	1.4*	3	12*	1
